PubChem BioAssay AID1159580 (chemical genetic matrix, 2015)
Several values for one entry are separate records, joined by “and”; a condition that tells them apart may be missing. Equal entries are not always repeated. Hit rate of the full screen: of about 5,500 compounds, about 2,000 (36%) were called active. About 18% were inconclusive and are not listed. No stated cut-off is given here; in the data, active means normalized growth mostly below about 0.91 (no sharp cut-off); inconclusive means no clear call, values can overlap the other calls; inactive means mostly above about 0.92. This is one part of the list.

Test: chemical genetic growth profiling, strain panel (AID 1159580);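 further: tested at 20 µM; growth read once vehicle control cultures reached saturation at 30 °C; 1 = growth at the plate median or of vehicle wells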
Details: S. cerevisiae deletion strains, growth OD

Measured: normalized growth

NCC(O)CC(=O)O (centres undefined)
inactive: locus YAL021C, strain ccr4, stronger effect = lower value 1.01 | locus YAL026C, strain drs2, stronger effect = lower value 0.967 | locus YAL030W, strain snc1, stronger effect = lower value 0.98 | locus YBL061C, strain skt5, stronger effect = lower value 0.986 | locus YBR009C, strain hhf1, stronger effect = lower value 0.962 | locus YBR021W, strain FUR4, stronger effect = lower value 0.999 | locus YBR023C, strain chs3, stronger effect = lower value 0.994 | locus YBR171W, strain sec66, stronger effect = lower value 0.989 | locus YBR229C, strain ROT2, stronger effect = lower value 1.01 | locus YBR231C, strain swc5, stronger effect = lower value 0.995 | locus YBR279W, strain paf1, stronger effect = lower value 0.991 | locus YCL011C, strain gbp2, stronger effect = lower value 0.966 | locus YCL016C, strain dcc1, stronger effect = lower value 0.994 | locus YCL029C, strain bik1, stronger effect = lower value 0.992 | locus YCL061C, strain MRC1, stronger effect = lower value 0.995 | locus YCL069W, strain vba3, stronger effect = lower value 0.984 | locus YCR088W, strain abp1, stronger effect = lower value 0.977 | locus YDL005C, strain med2, stronger effect = lower value 0.969 | locus YDL035C, strain GPR1, stronger effect = lower value 1.01 | locus YDL040C, strain nat1, stronger effect = lower value 0.991 | locus YDL074C, strain BRE1, stronger effect = lower value 1.01 | locus YDL101C, strain DUN1, stronger effect = lower value 1.01 | locus YDL134C, strain PPH21, stronger effect = lower value 1.01 | locus YDL185W, strain tfp1, stronger effect = lower value 0.994 | locus YDL192W, strain arf1, stronger effect = lower value 0.997 | locus YDR001C, strain nth1, stronger effect = lower value 0.977 | locus YDR069C, strain doa4, stronger effect = lower value 1.04 | locus YDR101C, strain arx1, stronger effect = lower value 1.02 | locus YDR137W, strain rgp1, stronger effect = lower value 0.988 | locus YDR159W, strain sac3, stronger effect = lower value 0.968 | locus YDR162C, strain NBP2, stronger effect = lower value 1.02 | locus YDR195W, strain ref2 0.951 | locus YDR297W, strain sur2, stronger effect = lower value 0.986 | locus YDR318W, strain mcm21, stronger effect = lower value 1.01 | locus YDR334W, strain swr1, stronger effect = lower value 0.975 | locus YDR335W, strain msn5, stronger effect = lower value 0.988 | locus YDR388W, stronger effect = lower value 0.999 | locus YDR392W, strain spt3, stronger effect = lower value 0.892 | locus YDR502C, strain sam2, stronger effect = lower value 0.991 | locus YEL003W, strain gim4, stronger effect = lower value 0.964 | locus YEL037C, strain rad23, stronger effect = lower value 0.977 | locus YEL061C, strain CIN8 (second series), stronger effect = lower value 0.966 | locus YEL061C, strain CIN8, stronger effect = lower value 1.01 | locus YER015W, strain faa2, stronger effect = lower value 0.986 | locus YER016W, strain bim1, stronger effect = lower value 0.983 | locus YER110C, stronger effect = lower value 1 | locus YER111C, strain swi4, stronger effect = lower value 0.974 | locus YER155C, strain BEM2 (second series), stronger effect = lower value 0.997 | locus YER155C, strain BEM2, stronger effect = lower value 1.01 | locus YER167W, strain BCK2, stronger effect = lower value 1.01 | locus YFR010W, strain ubp6, stronger effect = lower value 0.973 | locus YGL078C, strain dbp3, stronger effect = lower value 0.994 | locus YGL086W, strain mad1, stronger effect = lower value 1 | locus YGL167C, strain pmr1, stronger effect = lower value 0.957 | locus YGL173C, strain kem1, stronger effect = lower value 0.984 | locus YGL227W, strain vid30, stronger effect = lower value 0.955 | locus YGL240W, strain doc1, stronger effect = lower value 0.989 | locus YGL248W, strain PDE1, stronger effect = lower value 1.01 | locus YGL253W, strain hxk2, stronger effect = lower value 0.989 | locus YGR078C, strain PAC10, stronger effect = lower value 1.01 | locus YGR135W, strain pre9, stronger effect = lower value 1 | locus YGR252W, strain gcn5, stronger effect = lower value 0.982 | locus YHR013C, strain ard1, stronger effect = lower value 0.964 | locus YHR027C, strain rpn1, stronger effect = lower value 0.997 | locus YHR030C, strain SLT2, stronger effect = lower value 1.01 | locus YHR079C, strain IRE1 (second series), stronger effect = lower value 1 | locus YHR079C, strain IRE1, stronger effect = lower value 1.03 | locus YHR094C, strain hxt1, stronger effect = lower value 0.988 | locus YHR129C, strain ARP1, stronger effect = lower value 1.01 | locus YHR142W, strain chs7, stronger effect = lower value 1.02 | locus YHR200W, strain rpn10, stronger effect = lower value 0.999 | locus YIL066C, strain RNR3, stronger effect = lower value 1.02 | locus YIL073C, strain SPO22, stronger effect = lower value 1.03 | locus YIL125W, strain kgd1, stronger effect = lower value 1.01 | locus YIR030C, strain dcg1, stronger effect = lower value 1 | locus YJL092W, strain hpr5, stronger effect = lower value 0.99 | locus YJL095W, strain BCK1 (second series), stronger effect = lower value 1.01 | locus YJL095W, strain BCK1, stronger effect = lower value 1.01 and 1.02 | locus YJL115W, strain asf1, stronger effect = lower value 0.981 | locus YJL129C, strain trk1, stronger effect = lower value 0.991 | locus YJL134W, strain LCB3, stronger effect = lower value 1.01 | locus YJL154C, strain vps35, stronger effect = lower value 0.981 | locus YJL164C, strain tpk1, stronger effect = lower value 1.06 | locus YJL166W, strain qcr8, stronger effect = lower value 1.02 | locus YJL168C, strain set2, stronger effect = lower value 0.997 | locus YJL187C, strain SWE1 (second series), stronger effect = lower value 1.02 | locus YJL187C, strain SWE1, stronger effect = lower value 0.994 | locus YJR043C, strain POL32, stronger effect = lower value 1.02 | locus YJR066W, strain TOR1, stronger effect = lower value 0.924
